Among all 310,000 compounds or so, about 2,200 (0.71%) showed an effect of 50% or more. The effect is printed as a negative number. This excerpt belongs to a sample that is enriched for strong results.
Molecular target: human ether-à-go-go-related gene (hERG) potassium channel (human, UniProt Q12809)
Assay: primary screen, population patch clamp on CHO cells stably expressing hERG; higher = less effect of the substance

Chain of human ether-à-go-go-related gene (hERG) potassium channel (Q12809 whole entry, looked up): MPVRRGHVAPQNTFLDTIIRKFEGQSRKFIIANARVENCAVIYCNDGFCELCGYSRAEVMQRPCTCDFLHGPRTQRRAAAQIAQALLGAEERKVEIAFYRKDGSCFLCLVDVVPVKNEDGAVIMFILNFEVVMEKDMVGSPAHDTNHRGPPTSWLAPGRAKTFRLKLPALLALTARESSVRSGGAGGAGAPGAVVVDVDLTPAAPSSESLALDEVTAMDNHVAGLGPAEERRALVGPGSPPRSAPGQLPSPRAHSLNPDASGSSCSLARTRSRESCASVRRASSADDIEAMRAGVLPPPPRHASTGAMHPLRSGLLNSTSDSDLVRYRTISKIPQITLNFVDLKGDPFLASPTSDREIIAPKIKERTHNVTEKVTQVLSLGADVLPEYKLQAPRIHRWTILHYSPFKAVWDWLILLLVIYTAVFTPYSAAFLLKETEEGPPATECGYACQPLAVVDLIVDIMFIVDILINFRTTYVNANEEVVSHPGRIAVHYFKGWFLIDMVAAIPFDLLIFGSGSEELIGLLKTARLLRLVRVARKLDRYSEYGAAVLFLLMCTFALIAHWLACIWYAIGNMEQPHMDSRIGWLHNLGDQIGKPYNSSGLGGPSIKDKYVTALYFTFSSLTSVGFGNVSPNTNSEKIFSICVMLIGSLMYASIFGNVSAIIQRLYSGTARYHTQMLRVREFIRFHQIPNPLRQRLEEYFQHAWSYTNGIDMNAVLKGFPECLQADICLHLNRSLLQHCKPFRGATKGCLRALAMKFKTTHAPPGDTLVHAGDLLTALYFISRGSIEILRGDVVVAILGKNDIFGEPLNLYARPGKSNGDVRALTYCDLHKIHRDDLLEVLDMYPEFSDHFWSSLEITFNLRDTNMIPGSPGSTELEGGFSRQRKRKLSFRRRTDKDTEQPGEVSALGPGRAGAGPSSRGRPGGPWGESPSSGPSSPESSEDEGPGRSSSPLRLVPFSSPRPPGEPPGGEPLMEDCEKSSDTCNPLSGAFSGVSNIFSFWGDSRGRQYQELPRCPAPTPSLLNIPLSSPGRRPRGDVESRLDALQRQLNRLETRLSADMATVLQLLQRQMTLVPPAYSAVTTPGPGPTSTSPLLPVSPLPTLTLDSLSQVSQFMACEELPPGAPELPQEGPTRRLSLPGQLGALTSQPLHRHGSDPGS

SMILES | hERG current change (%, negative = inhibition) at 1uM
CCOc1ccccc1CN1CCN(C2CCSCC2)CC1CCO (centres unmarked) | -7.19%
CC/C(=N\NC(=O)c1ccc(N2CCCC2=O)cc1)c1ccccc1 | 10.8%
COC(=O)COC(=O)c1ccc(O)cc1 | -12.9%
CCCCCCCCOC(=O)c1nc(Cl)c(Cl)c(N)c1Cl | -64.4%
CN(C)c1ccc(C(CNC(=O)c2ccco2)N2CCCC2)cc1 (centres unmarked) | 13.2%
CCN1CCN(Cc2nc(N)nc(Nc3ccc(C)c(C)c3)n2)CC1 | -14.8%
O=C(NCCCN1CCN(c2ccccc2F)CC1)Nc1ccc(F)cc1 | -47.6%
CCN(CC)C(=O)Cn1cc(S(=O)(=O)CC(=O)N2CCOCC2)c2ccccc21 | 7.45%
COc1ccc(C(=O)Nc2ccccc2NC(=O)c2ccco2)cc1OC | -9.39%
N=c1c(C(=O)NCC2CCCO2)cc2c(=O)n3ccccc3nc2n1Cc1ccc(F)cc1 (centres unmarked) | -82.7%
Cn1cc(/C=N/NC(=O)c2ccc(C#N)cc2F)c2ccccc21 | 12.6%
COc1ccc(C(=O)N2CCN(Cc3ccccc3)CC2)cc1[N+](=O)[O-] | -22.3%
Cc1ccc(S(=O)(=O)N(CC(O)CN(C)C)c2ccccc2)cc1.Cl (centres unmarked) | -43.8%
COc1cccc2c1OCC(CN1CCN(Cc3ccccc3F)C(CCO)C1)=C2 (centres unmarked) | 12%
COc1ccc(C(=O)N/N=C/c2ccc(OC)c(CN3CCc4cc(OC)c(OC)cc4C3C)c2)cc1 (centres unmarked) | -85.1%
COc1ccc(C(=O)N2CCN(C3CCCCC3)CC2)c(OC)c1 | -75%
Cc1scc(-c2n[nH]c(=S)n2C(C)c2ccccc2)c1C (centres unmarked) | 8.59%
O=C(NCc1cccnc1)c1ccc(-c2cccc(Cl)c2Cl)o1 | 5.38%
CN(C)CCN(C(=O)C1=COCCO1)c1nc2ccc(F)cc2s1.Cl | -57.7%
CN1C(=O)CC(N2CCN(c3ccc(Cl)c(Cl)c3)CC2)C1=O (centres unmarked) | 1.54%
CCOc1ccccc1NC(=O)CSc1nc2ccccc2c(=O)n1CC1CCCO1 (centres unmarked) | -35.6%
CN1CCN(CCC(=O)Nc2cccc(F)c2)CC1 | 13%

SMILES | hERG current change (%, negative = inhibition) at 1uM
COc1cccc(CN2CCN(Cc3cc(OC)c(OC)cc3[N+](=O)[O-])CC2)c1.O=C(O)C(=O)O | -18.5%
O=C(COC(=O)CCN1C(=O)c2ccccc2C1=O)Nc1ccccc1[N+](=O)[O-] | 16.6%
C#CCNC(=O)C1=C[C@H](c2ccc3c(c2)OCO3)C[C@H](OCCCCO)O1 | 15%
CC(C)(C)n1ncc2c(=O)n(Cc3cccc(Cl)c3)cnc21 | -10.1%
CCOc1ccc2nc(C)cc(Nc3ccc4c(c3)OCCO4)c2c1.Cl | -47%
O=C(Nc1ccccc1Cl)c1cc(S(=O)(=O)N2CCCCC2)ccc1N1CCOCC1 | -5.21%
O=C(CN1CCN(C(=O)c2ccccc2)CC1)Nc1ccccc1 | 3.18%
CCOC(=O)c1c(C)[nH]c(C(=O)N2CCN(C(=O)OCC)CC2)c1C | 7.64%
O=C(Cc1ccccc1)N1CCN(c2ccc([N+](=O)[O-])cc2)CC1 | -36.4%
Cc1ccccc1Nc1nc2nonc2nc1N1CCOCC1 | 6.45%
Nc1nc(CSc2nnnn2-c2ccc(Cl)cc2)nc(N2CCOCC2)n1 | 11.5%
Cc1cccc(CCNCc2cc3cccc(C)c3[nH]c2=O)c1 | -35.7%
COC(=O)c1c(NC(=O)c2cccs2)sc2c1CCC(C)C2 (centres unmarked) | 9.97%
C=CCn1c(SCC(=O)Nc2ccc3c(c2)CCC3)nnc1-c1cccs1 | -83.5%
Cc1ccc(CN2C3CCCC2CC(NC(=O)Nc2cccc(F)c2)C3)cc1 (centres unmarked) | -85.2%
COCCNC(=S)N(CCN(C)C)Cc1cc2cc3c(cc2[nH]c1=O)OCO3 | 15.5%
Cc1ccc(-c2nnc(SCc3ccc(C#N)cc3)n2Cc2ccco2)cc1 | -19.2%
Cc1onc(NC(=O)NC(=O)c2c(F)cccc2Cl)c1Br | 10.4%
O=C(CN1CCC(O)(c2ccc(F)cc2)CC1)NCc1ccc(F)cc1 | -0.396%
CCN(CC)CCNC(=O)c1ccc(NC(=O)c2cc(-c3ccco3)nc3ccccc23)cc1 | 9.15%
Fc1cccc(C2NC(=S)NC3=C2N2CCC3CC2)c1 (centres unmarked) | 1.79%
CC(C)C[NH+]=c1cc(-c2ccccc2)oc2ccc(Cl)cc12.F[B-](F)(F)F | -81.1%

SMILES | hERG current change (%, negative = inhibition) at 1uM
Cc1ccc(N(CC(O)CN(C)C)S(=O)(=O)c2ccccc2)cc1.Cl (centres unmarked) | -62.8%
Cc1ccc(OCC(=O)N2CCCC(N3CCN(c4ccc(F)cc4)CC3)C2)cc1 (centres unmarked) | -90.2%
CC(=O)c1c(N2CCN(c3ccc(F)cc3)CC2)nc(=S)n(-c2ccccc2)c1C | -69.3%
Cc1ccccc1SC1CCN(Cc2nc(C3CC3)no2)CC1 | -1.23%
CC(=O)N1CCOc2ccc(S(=O)(=O)Nc3ccc(C)cn3)cc21 | 4.68%
COc1ccc(C(=O)N2CCCC(Nc3ccc(C)c(C)c3)C2)cc1 (centres unmarked) | -0.108%
c1ccc(-c2nc(N3CCCCCC3)c3ccccc3n2)nc1 | -82.3%
c1csc(CNc2nc3ccccc3n2CCN2CCOCC2)c1 | -9.4%
CCN(CC1CCCN(CCc2cccc(F)c2)C1)C(=O)c1cc(C)oc1C (centres unmarked) | -2.34%
CCOc1ccccc1CN1CCCC(C(=O)c2ccc(OC)c(OC)c2)C1 (centres unmarked) | -51.1%
CN1C2C=C(N(CCc3c[nH]c4ccccc34)C(=O)c3ccc(Cl)cc3)CC1CC2.Cl (centres unmarked) | -41.4%
COc1ccc(C(=O)C(OC(=O)c2ccccc2)c2ccccc2)cc1 (centres unmarked) | 2.14%
CCn1nc(C)c(CN2CCC(C(=O)Nc3cccc(-c4cccc(F)c4)c3)CC2)c1C | -6.47%
C=CCn1c(SCC(=O)N(CC)C2CCS(=O)(=O)C2)nc2sc3c(c2c1=O)CCC3 (centres unmarked) | -37.5%
O=C(O)CN(Cc1ccco1)S(=O)(=O)c1ccc(F)cc1 | 11.9%
CC1CN(C(=O)COC(=O)COc2ccc(C#N)cc2)CC(C)O1 (centres unmarked) | 11.6%
CCn1c2ccccc2c2cc(NC(=O)COC(=O)c3ccccc3O)ccc21 | 15%
CCCCOc1ccc(C2=CSC3=NCCN23)cc1[N+](=O)[O-] | -52.1%
O=C(O)/C=C/c1ccc2c(c1)OCCO2 | 6.97%
O=C(NC1CCCCCC1)c1ccc(CS(=O)Cc2cccc(Cl)c2)o1 (centres unmarked) | 5.33%
CCOc1ccc(CNC(=O)C2CCCN(c3nnc(C)c4c(C)n(-c5ccccc5)nc34)C2)cc1 (centres unmarked) | 8.87%
Cc1cc(C)c(N2C(=O)C3C4CC(=O)C(c5ccccc54)C3C2=O)c(C)c1 (centres unmarked) | 3.35%

SMILES | hERG current change (%, negative = inhibition) at 1uM
NS(=O)(=O)c1ccc(CCNC(=O)c2cc([N+](=O)[O-])ccc2N2CCOCC2)cc1 | -6.06%
CC(C1CC1)N(C(=O)NC1CCS(=O)(=O)C1)c1ccccc1 (centres unmarked) | 6.55%
CN(C)S(=O)(=O)c1cccc(C(=O)N(Cc2ccc(F)cc2)Cc2ccco2)c1 | -14.6%
O=C(OCc1ccc([N+](=O)[O-])cc1)C1CC(=O)N(CCc2ccccc2)C1 (centres unmarked) | -56.3%
CC(C)c1ccc(C(=O)NCCCN2CCOCC2)cc1 | 2.78%
N#Cc1ccccc1CSc1ccc(-c2nc3ccccc3[nH]2)cn1 | 16.2%
COc1ccc(C(CCN2CCCCC2)c2c(O)cc(OC)cc2OC)cc1 (centres unmarked) | -71.3%
Cc1ccc(NC(=O)c2ccc(CSc3nnc(C)s3)cc2)c(C)c1 | 9.08%
Cl.N=c1n(CCN2CCOCC2)c2ccccc2n1CC(O)COc1ccccc1 (centres unmarked) | -3.77%
COc1ccc(/C=N/NC(=O)c2ccccc2)cc1CN1CCN(c2ccc(F)cc2)CC1 | -62.1%
CCCCn1c(N)c(N(CCC(C)C)C(=O)C2=COCCO2)c(=O)[nH]c1=O | 5.25%
CC(Oc1ccc(Br)cc1)C(=O)NC1CCN(Cc2ccccc2)CC1 (centres unmarked) | -59.6%
COc1ccc(C(=O)CN2C(=O)NC(C)(c3ccccc3)C2=O)cc1OC (centres unmarked) | 3.32%
O=C(OCc1nnc(-c2ccc([N+](=O)[O-])cc2)o1)C1CC(=O)N(CCc2ccccc2)C1 (centres unmarked) | -17.8%
COc1ccc(C(=O)N2CCC(C(=O)Nc3ccc4c(c3)OCO4)CC2)cc1 | -59%
COc1ccc(CNCCC(c2ccccc2)c2ccc3c(c2)OCO3)cc1.Cl (centres unmarked) | -68.7%
Cc1cccc(S(=O)(=O)Nc2ccc(-c3ccc4nncn4n3)cc2)c1 | -85.6%
CC(C)[C@H]1CN=C2N(CCNC(=O)CCC3CCCCC3)[C@H](Cc3ccc(O)cc3)CN21 | -2.53%
CCOc1ccccc1NC(=O)C(OC(=O)c1ccccc1)c1ccccc1 (centres unmarked) | 32.8%
O=c1nc2ccccc2c2n1CC(CN1CCN(c3cccc(Cl)c3)CC1)N2 (centres unmarked) | -38.9%
